Results as given in PubChem BioAssay AID1159580 (chemical genetic matrix, 2015).
“And” between values parts separate entries of the source, which are not always exact repeats. Equal entries are not always repeated. About 2,000 (36%) of roughly 5,500 compounds were called active. Another 18% or so got no clear call; they are omitted. Cut-off read from the data, not from the text of the source: active = normalized growth mostly below about 0.91 (no sharp cut-off); inconclusive = no clear call, values can overlap the other calls; inactive = mostly above about 0.92. This is one part of the list.

Experiment: chemical genetic growth profiling, strain panel (AID 1159580);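 note: tested at 20 µM; growth read once vehicle control cultures reached saturation at 30 °C; 1 = growth at the plate median or of vehicle wells; lower values mean less growth of the strain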
Conditions: S. cerevisiae deletion strains, growth OD

Measured: normalized growth

COc1cc2cc[n+]3cc4c(OC)c(OC)ccc4cc3c2cc1OC
inactive: locus YAL013W, strain DEP1, active compounds read low 0.996 | locus YAL021C, strain ccr4, active compounds read low 0.99 | locus YAL026C, strain drs2, active compounds read low 0.97 | locus YAL030W, strain snc1, active compounds read low 0.965 | locus YBL061C, strain skt5, active compounds read low 0.971 | locus YBR009C, strain hhf1, active compounds read low 0.984 | locus YBR021W, strain FUR4, active compounds read low 1.03 | locus YBR023C, strain chs3, active compounds read low 0.977 | locus YBR171W, strain sec66, active compounds read low 0.975 | locus YBR229C, strain ROT2, active compounds read low 0.99 | locus YBR231C, strain swc5, active compounds read low 0.983 | locus YBR279W, strain paf1, active compounds read low 0.982 | locus YCL011C, strain gbp2, active compounds read low 0.963 | locus YCL016C, strain dcc1, active compounds read low 0.976 | locus YCL029C, strain bik1, active compounds read low 0.983 | locus YCL061C, strain MRC1, active compounds read low 0.987 | locus YCL069W, strain vba3, active compounds read low 0.981 | locus YCR088W, strain abp1, active compounds read low 0.982 | locus YDL005C, strain med2, active compounds read low 0.957 | locus YDL035C, strain GPR1, active compounds read low 0.975 | locus YDL040C, strain nat1, active compounds read low 0.985 | locus YDL074C, strain BRE1, active compounds read low 0.977 | locus YDL101C, strain DUN1, active compounds read low 0.98 | locus YDL134C, strain PPH21, active compounds read low 0.985 | locus YDL192W, strain arf1, active compounds read low 0.986 | locus YDR001C, strain nth1, active compounds read low 0.964 | locus YDR069C, strain doa4, active compounds read low 0.981 | locus YDR101C, strain arx1, active compounds read low 0.978 | locus YDR137W, strain rgp1, active compounds read low 0.977 | locus YDR150W, strain NUM1, active compounds read low 0.954 | locus YDR159W, strain sac3, active compounds read low 0.982 | locus YDR162C, strain NBP2, active compounds read low 0.99 | locus YDR195W, strain ref2 0.949 | locus YDR297W, strain sur2, active compounds read low 0.979 | locus YDR318W, strain mcm21, active compounds read low 0.969 | locus YDR334W, strain swr1, active compounds read low 0.944 | locus YDR335W, strain msn5, active compounds read low 0.98 | locus YDR388W, active compounds read low 0.989 | locus YDR392W, strain spt3, active compounds read low 0.927 | locus YDR502C, strain sam2, active compounds read low 0.98 | locus YEL003W, strain gim4, active compounds read low 0.974 | locus YEL037C, strain rad23, active compounds read low 0.967 | locus YEL061C, strain CIN8 (second series), active compounds read low 0.976 | locus YEL061C, strain CIN8, active compounds read low 0.996 | locus YER015W, strain faa2, active compounds read low 0.971 | locus YER016W, strain bim1, active compounds read low 0.974 | locus YER110C, active compounds read low 0.962 | locus YER111C, strain swi4, active compounds read low 0.972 | locus YER155C, strain BEM2 (second series), active compounds read low 0.976 | locus YER155C, strain BEM2, active compounds read low 1.01 | locus YER167W, strain BCK2, active compounds read low 0.978 | locus YFR010W, strain ubp6, active compounds read low 0.952 | locus YGL078C, strain dbp3, active compounds read low 0.979 | locus YGL086W, strain mad1, active compounds read low 0.975 | locus YGL167C, strain pmr1, active compounds read low 0.973 | locus YGL173C, strain kem1, active compounds read low 0.954 | locus YGL227W, strain vid30, active compounds read low 0.973 | locus YGL240W, strain doc1, active compounds read low 0.987 | locus YGL248W, strain PDE1, active compounds read low 0.99 | locus YGL253W, strain hxk2, active compounds read low 0.974 | locus YGR078C, strain PAC10, active compounds read low 0.986 | locus YGR135W, strain pre9, active compounds read low 1 | locus YGR229C, strain SMI1, active compounds read low 1.01 | locus YGR252W, strain gcn5, active compounds read low 0.93 | locus YHR013C, strain ard1, active compounds read low 0.945 | locus YHR027C, strain rpn1, active compounds read low 0.967 | locus YHR030C, strain SLT2, active compounds read low 0.982 and 1.02 | locus YHR079C, strain IRE1 (second series), active compounds read low 0.977 | locus YHR079C, strain IRE1, active compounds read low 1.04 | locus YHR094C, strain hxt1, active compounds read low 0.969 | locus YHR129C, strain ARP1, active compounds read low 0.945 | locus YHR142W, strain chs7, active compounds read low 0.932 | locus YHR200W, strain rpn10, active compounds read low 0.965 | locus YIL066C, strain RNR3, active compounds read low 0.974 | locus YIL073C, strain SPO22, active compounds read low 0.875 | locus YIL125W, strain kgd1, active compounds read low 0.965 | locus YIR030C, strain dcg1, active compounds read low 0.98 | locus YJL092W, strain hpr5, active compounds read low 0.978 | locus YJL095W, strain BCK1 (second series), active compounds read low 0.993 | locus YJL095W, strain BCK1, active compounds read low 0.994 and 0.984 | locus YJL115W, strain asf1, active compounds read low 0.936 | locus YJL129C, strain trk1, active compounds read low 0.94 | locus YJL134W, strain LCB3, active compounds read low 0.973 | locus YJL154C, strain vps35, active compounds read low 0.967 | locus YJL164C, strain tpk1, active compounds read low 1 | locus YJL166W, strain qcr8, active compounds read low 0.984 | locus YJL168C, strain set2, active compounds read low 0.98 | locus YJL187C, strain SWE1 (second series), active compounds read low 0.976 | locus YJL187C, strain SWE1, active compounds read low 0.988 | locus YJR043C, strain POL32, active compounds read low 0.96 | locus YJR066W, strain TOR1, active compounds read low 0.976
